From ChEMBL document CHEMBL3988442, “University of Dundee, Small-Polar-MMV Screening Library” (2021)

target: T1, Tyrosyl-tRNA synthetase, putative (Trypanosoma cruzi (strain CL Brener)) (UniProt Q4DSP6); test: Trypanosoma cruzi tyrosyl tRNA synthetase (TcYRS) SOP; assay type: functional; parameters: scale not given: direction of the effect not stated beside the values; conditions: 30 µM
T1 sequence (whole entry): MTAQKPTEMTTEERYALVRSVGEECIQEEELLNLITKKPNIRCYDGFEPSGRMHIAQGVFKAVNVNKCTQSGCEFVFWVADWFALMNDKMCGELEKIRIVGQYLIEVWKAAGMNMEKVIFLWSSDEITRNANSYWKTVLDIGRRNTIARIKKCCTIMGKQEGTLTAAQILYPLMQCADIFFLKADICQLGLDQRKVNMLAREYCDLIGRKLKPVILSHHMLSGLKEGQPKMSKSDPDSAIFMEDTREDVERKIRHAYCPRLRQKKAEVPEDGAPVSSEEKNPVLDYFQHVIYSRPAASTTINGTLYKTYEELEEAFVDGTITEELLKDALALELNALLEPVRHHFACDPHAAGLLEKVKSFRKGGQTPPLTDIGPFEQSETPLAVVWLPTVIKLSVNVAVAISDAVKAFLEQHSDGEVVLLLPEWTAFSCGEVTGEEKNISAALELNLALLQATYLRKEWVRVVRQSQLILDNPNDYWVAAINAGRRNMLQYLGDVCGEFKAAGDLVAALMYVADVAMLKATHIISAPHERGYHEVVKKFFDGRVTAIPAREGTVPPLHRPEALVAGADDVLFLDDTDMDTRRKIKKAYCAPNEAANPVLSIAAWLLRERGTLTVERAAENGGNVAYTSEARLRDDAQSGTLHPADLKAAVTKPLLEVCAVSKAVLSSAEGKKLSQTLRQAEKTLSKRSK

Row | SMILES | Percent Effect
1 | O=C(NC[C@]12COC[C@H]1CN(Cc1nccs1)C2)c1ccccc1 | 7.69%
2 | CCc1cnc(CNc2ccc(C(=O)N3CCCC(C)C3)cc2C)o1 (centres undefined) | 0%
3 | Cc1cc(C[C@@H]2COC[C@@H]2NC(=O)CN2CCCC2)on1 | 10%
4 | Fc1cccc(Oc2ccc(CNCC3CNc4ccnn4C3)cn2)c1 (centres undefined) | 43.9%
5 | Cn1cccc1C(=O)N1CCN(Cc2ccncc2)c2ncccc2C1 | 10%
6 | CC(=O)Nc1nc(C(=O)N2CCCC(n3ccnc3)C2)cs1 (centres undefined) | 1.24%
7 | CN(C)C1CCN(C(=O)NCc2ccc(Cn3cncn3)cc2)CC1 | 17.1%
8 | NC(=O)CN1CCCN(C(=O)c2ccn(-c3cccc(F)c3)n2)CC1 | 5.13%
9 | COCCCC1(CO)CCCN(CCS(C)(=O)=O)C1 (centres undefined) | 5%
10 | CC1CCCCN1c1nc2c(c(=O)[nH]1)CCN(Cc1cccnc1)C2 (centres undefined) | 14.3%
11 | Cc1cc(CC(=O)N(CC2CN(C)CCO2)c2nccs2)no1 (centres undefined) | 6.1%
12 | CC(C)NC(=O)N1CCN(S(=O)(=O)C2CC2)CC2(CC(=O)N(C)C2)C1 (centres undefined) | 6.41%
13 | CCCNC(=O)N1CCN(Cc2cc(C)no2)CC1 | 23.5%
14 | O=C(COCc1ccccc1Cl)N1CCCC(n2cccn2)C1 (centres undefined) | 11.8%
15 | O=C(CN1CCCCC1Cn1cccn1)NC1CCN(C2CC2)CC1 (centres undefined) | 2.44%
16 | COCC1CC2(CCN(C(=O)c3cc(C)oc3C)CC2)CN1C(C)C (centres undefined) | 15.8%
17 | CCCN(CC(=O)NC)C(=O)c1ccc(-c2ccsc2)nc1C | 17.9%
18 | COCCN1C[C@H]2CC[C@@]3(N=C(C)N(CC4CC4)C3=O)[C@H]2C1 | 8.54%
19 | CCO[C@@H]1CC[C@H]2[C@H]1OCCN2C(=O)C1CCOCC1 | 1.22%
20 | O=C(c1cccnc1-n1cccn1)N1CCN(CC2CC2)CC1 | 0%

target: Chromo domain-containing protein 1 (Saccharomyces cerevisiae (strain ATCC 204508 / S288c) (Baker's yeast)) (UniProt P32657); test: ScCHD-1 Enzyme Inhibition Assay; assay type: functional; parameters: scale not given: in the data most compounds retested in dose-response had high values; conditions: 30 µM
Sequence (P32657 whole entry, the tested form may be a part): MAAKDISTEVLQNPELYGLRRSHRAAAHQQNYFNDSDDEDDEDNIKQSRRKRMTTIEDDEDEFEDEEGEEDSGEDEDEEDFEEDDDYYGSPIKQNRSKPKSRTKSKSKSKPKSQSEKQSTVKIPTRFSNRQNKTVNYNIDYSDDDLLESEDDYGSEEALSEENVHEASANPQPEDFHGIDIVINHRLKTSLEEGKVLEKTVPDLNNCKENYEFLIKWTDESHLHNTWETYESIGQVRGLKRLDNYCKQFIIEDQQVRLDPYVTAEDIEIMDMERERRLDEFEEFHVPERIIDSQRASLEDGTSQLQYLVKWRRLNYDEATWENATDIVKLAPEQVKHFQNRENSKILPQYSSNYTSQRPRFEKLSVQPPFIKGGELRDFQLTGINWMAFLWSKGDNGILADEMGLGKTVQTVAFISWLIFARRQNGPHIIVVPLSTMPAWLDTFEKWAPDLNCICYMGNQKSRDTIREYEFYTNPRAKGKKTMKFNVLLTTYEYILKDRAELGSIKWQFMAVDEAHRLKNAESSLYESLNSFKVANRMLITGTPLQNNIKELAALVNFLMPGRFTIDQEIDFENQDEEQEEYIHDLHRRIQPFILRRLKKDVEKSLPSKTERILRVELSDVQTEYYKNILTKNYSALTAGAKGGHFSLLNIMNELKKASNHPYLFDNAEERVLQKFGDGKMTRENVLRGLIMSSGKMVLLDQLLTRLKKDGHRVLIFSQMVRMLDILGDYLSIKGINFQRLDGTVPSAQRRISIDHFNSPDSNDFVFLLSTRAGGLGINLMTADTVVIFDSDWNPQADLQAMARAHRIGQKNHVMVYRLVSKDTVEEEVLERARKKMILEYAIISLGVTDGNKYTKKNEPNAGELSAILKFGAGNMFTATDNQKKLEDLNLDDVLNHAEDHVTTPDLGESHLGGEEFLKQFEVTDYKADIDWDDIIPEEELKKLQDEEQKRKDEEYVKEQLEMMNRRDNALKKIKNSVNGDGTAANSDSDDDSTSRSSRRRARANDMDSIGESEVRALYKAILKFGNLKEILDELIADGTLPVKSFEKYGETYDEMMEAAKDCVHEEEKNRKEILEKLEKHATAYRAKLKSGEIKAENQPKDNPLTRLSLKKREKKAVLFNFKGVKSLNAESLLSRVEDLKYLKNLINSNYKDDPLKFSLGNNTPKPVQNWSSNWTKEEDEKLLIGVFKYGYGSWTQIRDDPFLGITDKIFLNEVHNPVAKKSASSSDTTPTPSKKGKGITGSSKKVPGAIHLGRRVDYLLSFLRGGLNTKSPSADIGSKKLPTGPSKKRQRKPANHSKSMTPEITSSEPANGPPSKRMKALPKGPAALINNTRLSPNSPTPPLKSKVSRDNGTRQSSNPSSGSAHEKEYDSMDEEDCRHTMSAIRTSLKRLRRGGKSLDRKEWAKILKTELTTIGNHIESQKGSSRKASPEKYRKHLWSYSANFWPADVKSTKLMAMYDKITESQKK

Row | SMILES | Percent Effect
21 | CC(C(=O)Nc1ccc(N2CCCC2)nc1)n1ccnc1 (centres undefined) | -8.67%
22 | O=C1N(Cc2ccccc2F)CCCC12CCN(C1CCSCC1)C2 (centres undefined) | 0.67%
23 | Cn1cc(CN2CC3(CCN(C(=O)c4ccoc4)C3)C2)cn1 | -6.08%
24 | CCOC(=O)NC(CNC(=O)CCc1ccccn1)CC(C)C (centres undefined) | -0.238%
25 | Cc1ccc(C2CSCCN2C(=O)C2=CCCC2)o1 (centres undefined) | -2.84%
26 | Cc1nc(Nc2nccs2)cc(C2CCCN2C2CCOCC2)n1 (centres undefined) | -16.1%
27 | COCc1cn([C@@H]2c3ccccc3C3(CCNCC3)[C@H]2O)nn1 | -5.28%
28 | N#Cc1ccc(F)c(CN2CCCC2Cn2cnc3ccccc32)c1 (centres undefined) | 5.03%
29 | O=C(CCCc1ncc(-c2ccccc2)o1)N1CCN(CCO)CC1 | -3.58%
30 | CCn1cnnc1CNC(=O)N(C)Cc1ccc2c(c1)OCCO2 | -8.11%
31 | COCCNC(=O)C(C)n1cc(Br)cn1 (centres undefined) | 135%
32 | CCn1nc(CC(C)C)cc1C(=O)N1C[C@H](O)[C@@H](N2CCCCC2)C1 | -6.08%
33 | O=C(CN1CCC(c2ccnn2CCO)CC1)NCc1cccs1 | -5.84%
34 | CCOc1ccc(CC(=O)N2CCN(c3nccn3C)CC2)cc1 | -6.41%
35 | O=C(C1CC1)N1CCCC1C1CCN(Cc2ccccc2)CC1 (centres undefined) | -2.33%
36 | Cc1nc(C)n(CC2CN(c3ccc(C#N)cn3)CCO2)n1 (centres undefined) | -3.17%
37 | COc1cc(N2C[C@@H]3COC[C@]3(COCc3cccc(C)n3)C2)ncn1 | 2.03%

Row | SMILES | Percent Effect
38 | COCCN1CCC2(CC1)CC(COC)N(c1ncccn1)C2 (centres undefined) | 1.23%
39 | O=C(CCOCc1ccccc1)N1CCCC1c1noc(C2CC2)n1 (centres undefined) | -10%
40 | CS(=O)(=O)NCC1CCCN(Cc2ccc(F)c3cccnc23)C1 (centres undefined) | 3.65%
41 | O=C(NC[C@]12COC[C@H]1CN(Cc1nccs1)C2)c1ccccc1 | -9.52%
42 | CCc1cnc(CNc2ccc(C(=O)N3CCCC(C)C3)cc2C)o1 (centres undefined) | -5.54%
43 | Cc1cc(C[C@@H]2COC[C@@H]2NC(=O)CN2CCCC2)on1 | -4.15%
44 | Fc1cccc(Oc2ccc(CNCC3CNc4ccnn4C3)cn2)c1 (centres undefined) | -12.1%
45 | Cn1cccc1C(=O)N1CCN(Cc2ccncc2)c2ncccc2C1 | -5.07%
46 | CC(=O)Nc1nc(C(=O)N2CCCC(n3ccnc3)C2)cs1 (centres undefined) | 5.04%
47 | CN(C)C1CCN(C(=O)NCc2ccc(Cn3cncn3)cc2)CC1 | -10%
48 | NC(=O)CN1CCCN(C(=O)c2ccn(-c3cccc(F)c3)n2)CC1 | -0.989%
49 | COCCCC1(CO)CCCN(CCS(C)(=O)=O)C1 (centres undefined) | 2.4%
50 | CC1CCCCN1c1nc2c(c(=O)[nH]1)CCN(Cc1cccnc1)C2 (centres undefined) | -18.2%
51 | Cc1cc(CC(=O)N(CC2CN(C)CCO2)c2nccs2)no1 (centres undefined) | -3.54%
52 | CC(C)NC(=O)N1CCN(S(=O)(=O)C2CC2)CC2(CC(=O)N(C)C2)C1 (centres undefined) | -4.42%
53 | CCCNC(=O)N1CCN(Cc2cc(C)no2)CC1 | -7.68%
54 | O=C(COCc1ccccc1Cl)N1CCCC(n2cccn2)C1 (centres undefined) | -9.25%
